{
  "source": "PubChem BioAssay (NCATS)",
  "key": {"[1]": {"test": "qHTS for inhibitors of adenylyl cyclases using a fission yeast platform: a pilot screen against the NCATS LOPAC library (AID 1347410)", "how_it_was_run": "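GFP from fbp1-GFP reporter, read by Acumen laser cytometry, indicates AC inhibition in fission yeast expressing AC9, GNAS and PDE4D2. Cells grown 18 h in the dark at 30C with compounds, final up to 57 uM.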"}, "[2]": {"test": "Validation qHTS assay for inhibitors of Activation Induced Cytidine Deaminase (AID): UDG Counterscreen signal (AID 1347427)", "how_it_was_run": "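Counterscreen read of UDG activity (2 U/mL, 4/3x) in the FRET deamination format with AID (1 uM, 4/3x), DJC20/DJC23 substrates (250 nM, 4x), 4 h at room temperature. NaOH stop, fluorescence at 560 ex/665 em.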"}},
  "note": "Activity calls are given as the source filed them. Entries that show only a call come without a potency. Calls follow the shape of the dose curve; as a rule, active = well fitted curve in the direction sought with a large enough effect; inconclusive = small, poorly fitted or top-dose-only effect, or another doubt; inactive = no such curve, though single readings can be large; an effect the other way counts as inactive or inconclusive.",
  "data": [
    {"smiles": "O=C(O)C1=CCCN(CCON=C(c2ccccc2)c2ccccc2)C1", "values": [
      {"measurement": "outcome", "setting": "[1]", "result": "inactive"},
      {"measurement": "Potency", "setting": "[2]", "result": "inactive"}
    ]},
    {"smiles": "O=C(O)[C@H]1NCCC[C@H]1C(=O)O", "values": [
      {"measurement": "outcome", "setting": "[1]", "result": "inactive"},
      {"measurement": "Potency", "setting": "[2]", "result": "inactive"}
    ]},
    {"smiles": "CNCCc1cnc(CCC(c2ccccc2)c2ccccc2)[nH]1", "values": [
      {"measurement": "outcome", "setting": "[1]", "result": "inactive"},
      {"measurement": "Potency", "setting": "[2]", "result": "inactive"}
    ]},
    {"smiles": "O=c1cc(-c2ccccc2F)[nH]c2cc3c(cc12)OCO3", "values": [
      {"measurement": "outcome", "setting": "[1]", "result": "inactive"},
      {"measurement": "Potency", "setting": "[2]", "result": "inactive"}
    ]},
    {"smiles": "N#CC(=C(\\N)Sc1ccccc1N)/C(C#N)=C(/N)Sc1ccccc1N", "values": [
      {"measurement": "outcome", "setting": "[1]", "result": "inactive"},
      {"measurement": "Potency", "setting": "[2]", "result": "inactive"}
    ]},
    {"smiles": "O=C(O)/C=C/c1cnc[nH]1", "values": [
      {"measurement": "Potency", "setting": "[2]", "result": "inactive"}
    ]}
  ]
}
